Measurements reported in PubChem BioAssay.
The source made the active and inactive calls.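 The calls were made as follows: active = compounds killing one labelled cell type while sparing the other, by normalised counts and ratio limits, not self-fluorescent; inactive = the rest.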

Test: differential killing of epithelial or mesenchymal cells, primary screen, imaging, PC-3E GFP, TEM4-18 mCherry, co-culture (AID 1345086);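 also: cells exposed to compound for 72 h before imaging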;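 as to red/green cell ratio (normalised): normalised mesenchymal count divided by normalised epithelial count so high means epithelial killing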
Settings: imaging cell counts, at 1 µM; for red/green cell ratio (normalised): actives lie on both sides, counts scaled to control wells, 1 = unselective
[1] = measured here: epithelial PC-3E GFP cell survival
[2] = measured here: mesenchymal TEM4-18 mCherry cell survival

Structure (SMILES) | red/green cell ratio (normalised) | normalised cell number [1] | normalised cell number [2]
CC(C)CC1C(=O)OC(C(C)C)C(=O)N(C)C(C(C)C)C(=O)OC(C(C)C)C(=O)N(C)C(C(C)C)C(=O)OC(C(C)C)C(=O)N1C (stereo not drawn) | 0.99 (inactive) | 1.17 | 1.15
COc1cc(/C=C/C(=O)O)cc(OC)c1O | 1.1 (inactive) | 1.09 | 1.2
COC(=O)C[C@@H]1C2(C)C(=O)[C@@H](CC3C2CC[C@]2(C)C3CC(=O)O[C@H]2c2ccoc2)[C@H](OC(C)=O)C1(C)C (stereo partly drawn) | 0.92 (inactive) | 1.04 | 0.95
C=C1CC[C@@]2(C)[C@H](C)CC[C@H](O)[C@@]2(CCC=C(C)C)[C@@H]1Cc1c[nH]c2ccccc12 | 0.97 (inactive) | 0.88 | 0.85
C/C=C/c1cc2c(c(=O)o1)C(=O)[C@@H](O)[C@H](C)O2 | 1.02 (inactive) | 0.9 | 0.92
CC1CC(O)C2C=CC(CC(=O)O1)O2 (stereo not drawn) | 0.76 (inactive) | 0.7 | 0.53
COC(=O)[C@@H](C)Oc1ccc(O)cc1 | 1.27 (inactive) | 0.93 | 1.18
COc1c(N2CC[C@@H](CN)C2)c(F)cc2c(=O)c(C(=O)NO)cn(C3CC3)c12 | 1.1 (inactive) | 1.04 | 1.15
C[C@@H]1C=C2C=C[C@@](C)(O)[C@](C)(C(=O)CCO)[C@H]2[C@@H](O)C1 | 0.85 (inactive) | 1.08 | 0.91
Cc1ccc(S[C@H]2OC(COCc3ccccc3)C(OC(=O)CCC(=O)O)[C@@H]3OC(=O)N[C@H]23)cc1 (stereo partly drawn) | 0.99 (inactive) | 1.11 | 1.1
COC(=O)C12C(C(C)=O)OC(CC(O)C1O)C2C (stereo not drawn) | 0.97 (inactive) | 1.04 | 1.01
CC(C)c1c(O)ccc2c1CCC1C(C)(C)CCC[C@]21C (stereo partly drawn) | 0.99 (inactive) | 1.08 | 1.07
O=C(Cc1ccncc1)c1ccc(F)cc1 | 1.16 (inactive) | 0.82 | 0.95
CC(C)CCCC(C)[C@H]1CCC2C3C(=O)C=C4C[C@@H](O)CC[C@]4(C)C3CC[C@@]21C (stereo partly drawn) | 0.98 (inactive) | 0.98 | 0.95
C=CCSC[C@@H](N)C(=O)O | 0.86 (inactive) | 1.23 | 1.06
C=C1C(=O)OC(C(=O)OC)C1(O)CCCCCCCCC (stereo not drawn) | 1.05 (inactive) | 0.99 | 1.04
CC(C)/C(O)=C1/C(=O)O[C@@H](c2ccoc2)[C@]2(C)C(O)[C@@H](O)[C@@]34OC5(C)OC67CC(C)(C(O)[C@]6(O)[C@@H](O)[C@]3(O5)C12)[C@H](CC(=O)O)C74C (stereo partly drawn) | 1.06 (inactive) | 1 | 1.06
CC1(C)C2CCC1(C)C(O)C2 (stereo not drawn) | 1.2 (inactive) | 0.75 | 0.9
COC(=O)[C@]12Oc3c(c(O)cc4c3C3C=C[C@]5(C4)C(=C(O)c4c(O)cc(C)cc4[C@@H]5OC(C)=O)C3=O)C(O)=C1C(=O)C=C[C@@H]2O | 0.99 (inactive) | 0.87 | 0.86
CC1(C)C[C@@H]2C(=O)CC[C@@H]3O[C@]3(C)CC[C@H]21 | 0.92 (inactive) | 0.93 | 0.85
CC1(C)C[C@H]2[C@@]1(O)[C@@H](O)C[C@]1(C)[C@H](O)C=C[C@]21CO | 0.9 (inactive) | 1.19 | 1.07
NCC1O[C@@H](OC2C(N)C[C@@H](N)C(OC3OC(CO)[C@@H](O)C(N)[C@H]3O)[C@H]2O)C(O)[C@@H](O)C1O (stereo partly drawn) | 1.1 (inactive) | 1.02 | 1.13
CCCCCCCCC[C@H]1O[C@]2(O)CC[C@H](O)[C@]2(O)[C@@H]1O | 0.97 (inactive) | 0.93 | 0.91
O=C(N[C@@H](Cc1ccc(O)cc1)C(=O)O)OCc1ccccc1 | 0.96 (inactive) | 1.09 | 1.04
C/C=C/[C@@H]1OC2=C(C(=O)O[C@H]2C)[C@H](O)[C@H]1O | 0.96 (inactive) | 0.76 | 0.73
Clc1ccc(Br)cc1OCC1CCCNC1 (stereo not drawn) | 0.91 (inactive) | 1.28 | 1.17

Structure (SMILES) | red/green cell ratio (normalised) | normalised cell number [1] | normalised cell number [2]
COc1c(N2CC[C@@H](CN)C2)c(F)cc2c(=O)c(C(=O)O)cn(CCCN3C(=O)c4ccccc4C3=O)c12 | 1.07 (inactive) | 1.03 | 1.1
C[C@@H]1CCC2[C@](C)(CO)[C@@H](O)CC[C@]2(C)[C@@]12CC[C@@](CO)(CCO)O2 (stereo partly drawn) | 0.93 (inactive) | 1.01 | 0.94
C[C@@H](O)[C@H]1C(=O)N2C(C(=O)O)=C(SC3CN[C@H](C(=O)N(C)C)C3)[C@H](C)[C@H]12 (stereo partly drawn) | 1.01 (inactive) | 0.98 | 0.99
CC1O[C@@H](Oc2c(-c3ccc(O)c(O)c3)oc3cc(O)cc(O)c3c2=O)[C@H](O)[C@H](O)[C@H]1O (stereo partly drawn) | 1.01 (inactive) | 1.01 | 1.02
C#C[C@H](O)COc1ccc(C(=O)O)cc1 | 1.18 (inactive) | 0.57 | 0.68
COC(=O)CCC(C)C1CCC2C3CC[C@@H]4C[C@H](O)CC[C@]4(C)C3C[C@H](O)[C@]12C (stereo partly drawn) | 0.9 (inactive) | 1.05 | 0.94
Nc1ccc2ccccc2c1S(=O)(=O)O | 0.94 (inactive) | 1.03 | 0.97
O=c1cc(-c2ccccc2)oc2cc(O)ccc12 | 0.8 (inactive) | 1.2 | 0.97
COc1ccc2oc(-c3ccccc3)c(OC)c(=O)c2c1 | 0.79 (inactive) | 1.37 | 1.08
CCCc1oc(=O)cc(OC)c1CO | 0.86 (inactive) | 1.2 | 1.03
CC(=O)O[C@H]1C[C@@]2(C)C(CCC3[C@@]4(C)C=CC(=O)[C@@H](C)C4[C@H](OC(C)=O)C(=O)[C@@]32C)/C1=C(/CCC=C(C)C)C(=O)O (stereo partly drawn) | 0.99 (inactive) | 0.92 | 0.91
COc1cc(O)c2c(c1)[C@@H](O)[C@@]13CO[C@@H](O)[C@@]1(O3)C2=O | 1.09 (inactive) | 1.01 | 1.1
COC1=N[C@@](OC)(C(C)C)C(=O)N[C@@]1(O)[C@H](O)c1ccccc1 | 0.8 (inactive) | 1.21 | 0.96
NCc1ccccc1CC(=O)NC1C(=O)N2C(C(=O)O)=C(CSc3nnnn3CC(=O)O)CSC12 (stereo not drawn) | 0.82 (inactive) | 1.19 | 0.98
C=C[C@@](C)(O)CCC1C(=C)C[C@H](OC(C)=O)C2C(C)(C)CCCC12C (stereo partly drawn) | 1.05 (inactive) | 1.03 | 1.08
CO/N=C(/C(=O)NC1C(=O)N2C(C(=O)O)=C(C[N+]3(C)CCCC3)CSC12)c1csc(N)n1 (stereo not drawn) | 1.01 (inactive) | 1.21 | 1.22
O=c1c(O)c(-c2ccccc2)oc2ccc3occc3c12 | 0.81 (inactive) | 1.22 | 0.99
[N-]=[N+]=NC1[C@@H](O)C2OC(c3ccccc3)OCC2O[C@@H]1Sc1ccccc1 (stereo partly drawn) | 1.1 (inactive) | 0.95 | 1.04
CC(CC(=O)N1CCOC1=O)N1C(=S)OC[C@@H]1c1ccccc1 (stereo partly drawn) | 1.05 (inactive) | 0.85 | 0.89
C=CC(C)(C)c1cccc2[nH]c3c(c12)C[C@@H]1CC[C@@]2(O)C4=CC(=O)[C@@H]5O[C@@]4(CC[C@]2(C)[C@@]31C)CC5(C)C | 1 (inactive) | 1.11 | 1.11
Cc1ccc(S[C@H]2OC(COS(=O)(=O)c3ccc(C)cc3)C(O)[C@@H]3OC(=O)N[C@H]23)cc1 (stereo partly drawn) | 0.86 (inactive) | 1.19 | 1.02
Cc1[nH]cc[n+]1CC1CCC2C(C1=O)c1ccccc1N2C (stereo not drawn) | 0.73 (inactive) | 1.19 | 0.87
CC[C@H](O)c1oc(=O)cc(OC)c1C | 0.96 (inactive) | 1.01 | 0.97
C=C(C)[C@@H]1CC[C@]2(C)CC[C@]3(C)[C@@H](CCC4[C@@]5(C)CC[C@H](O)C(C)(C)C5CC[C@]43C)C12 (stereo partly drawn) | 1.12 (inactive) | 0.95 | 1.07
C[C@]12CCC3c4ccc(OC(=O)c5ccccc5)cc4CCC3C1CC[C@@H]2O (stereo partly drawn) | 1.1 (inactive) | 1 | 1.1
